Assay outcomes: PubChem, Broad Institute
Tg IFNy HTS – blocks Toxoplasma gondii growth in the presence of IFN-gamma; Toxoplasma gondii growth in IFN-gamma-treated host cells; hits give low values; activity change, negative = inhibition, % (no concentration beside the values); 3.8% of 69,000 active; in the data active means activity change below about -70%, passing the limit was not always enough;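 further: host cells are HeLa cells infected with Toxoplasma gondii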
Numbers without * were called inactive; ! = repeats disagree. Shown is part of a subset that was picked to be rich in hits.

For Cc1nn(-c2ccccc2)nc1C(=O)Sc1ccc(Cl)cc1 the results were Tg IFNy HTS -59.
For CC(C)CCN1C(=O)N(Cc2cccnc2)C(=O)C12CCN(Cc1ccc3c(c1)OCCO3)CC2 the results were Tg IFNy HTS -17.
Screening CCNc1ncc(CN2CCCN(C(=O)c3ccco3)CC2)cn1 returned Tg IFNy HTS 16.
`COc1ccc(C(=O)N2C[C@H]3[C@@H](c4ccccc42)[C@@H](CO)N3Cc2ccccc2Cl)cc1` gave Tg IFNy HTS 1.
For Cc1cc2c(cc1O)NC(=O)CC2c1nccs1 (centres undefined) the results were Tg IFNy HTS -29.
`Cc1cccc(-c2cc3nc(C)cc(=O)n3[nH]2)c1` gave Tg IFNy HTS -21.
Cc1cnc(C)c(N2CCN(Cc3c(CO)cnc(C)c3O)CC2)n1 was read as Tg IFNy HTS -4.
CCCc1nc(C)cc(N2CCC(Oc3ncccn3)CC2)n1 was read as Tg IFNy HTS -2.
Screening COCC1(CNC(=O)CC(=O)Nc2ccc(C)cc2)CC1 returned Tg IFNy HTS 23.
`CCn1ccnc1-c1c(-c2ccccc2)ncn1CCN1CCOC1=O` gave Tg IFNy HTS 4.
Screening COc1ccc2[nH]c3c(c2c1)CCNC31C(=O)N(CCC(C)C)c2ccccc21 (centres undefined) returned Tg IFNy HTS 68.
`COc1cccc(NC(=O)C(=O)NCCc2sc(-c3ccc(F)cc3)nc2C)c1` gave Tg IFNy HTS 3.
CC(C)C(=O)c1cc2c(s1)CCN2S(C)(=O)=O was read as Tg IFNy HTS -85*.
For O=C1c2ccccc2S(=O)(=O)N1c1ccccc1F the results were Tg IFNy HTS -15.
`COc1cccc(C2c3nc[nH]c3CCN2Cc2ccnc3ccccc23)c1` (centres undefined) gave Tg IFNy HTS 5.
NC(=O)c1cnc2n1CCN(C(=O)CN1CCOc3ccccc3C1)C2 was read as Tg IFNy HTS -5.
Screening COCCn1cc2c(n1)C(CNS(=O)(=O)N(C)C)OCC2 (centres undefined) returned Tg IFNy HTS 1.
Screening Cc1ccc(C2c3[nH]c4ccccc4c3CCN2C(=O)COc2ccccc2)cc1 (centres undefined) returned Tg IFNy HTS -117*.
For COc1cc(Nc2nc(-c3nnc(-c4ccccc4)o3)nc3ccccc23)cc(OC)c1OC the results were Tg IFNy HTS -125*.
O=C(Nc1cnn(-c2ncc(N3CCCCC3)cn2)c1)C1CCCC1 was read as Tg IFNy HTS 51.
`COc1ccc(-c2nc(CCNC(=O)c3ccc(OC)cc3OC)cs2)cc1` gave Tg IFNy HTS 42.
`O=C(Cn1ncc2c(N3CCN(c4ccccn4)CC3)ncnc21)Nc1ccccc1Cl` gave Tg IFNy HTS 97.
C#CCSc1nccc(-c2sc(COc3ccccc3Cl)nc2C)n1 was read as Tg IFNy HTS -23.
For c1cnc(N2CCC(Oc3cnccn3)CC2)nc1 the results were Tg IFNy HTS -67.
`S=C(NCCc1ccccn1)NN1C2CSC1CS2` gave Tg IFNy HTS -84*.
Screening COc1cccc(-c2nc3c(s2)CN(C(=O)Nc2ccc(Cl)cc2)CC3)c1 returned Tg IFNy HTS -92*.
For C[C@]12CCC(=O)C=C1CC[C@@H]1[C@@H]2CC[C@@]2(C)[C@H]1CC[C@]2(O)C(=O)CO the results were Tg IFNy HTS 3.
Screening CCC1CN(Cc2[nH]nc3cc(OC)ccc23)CCN1C(C)C (centres undefined) returned Tg IFNy HTS 6.
`COC(=O)[C@@H]1C[C@H](NS(=O)(=O)c2ccc(Cl)s2)CN1C` gave Tg IFNy HTS -8.
COc1ccc(S(=O)(=O)N(C)C[C@H]2OCCCC[C@@H](C)Oc3ccc(NC(=O)Cc4ccccc4)cc3C(=O)N([C@@H](C)CO)C[C@H]2C)cc1 was read as Tg IFNy HTS -102*.
`COC(=O)NC(C)CNc1nccc(-c2cn(C(C)C)nc2-c2cc(Cl)cc(NS(C)(=O)=O)c2F)n1` (centres undefined) gave Tg IFNy HTS -71*.
`CNC(=O)[C@@H]1CCO[C@@H]2CCN(Cc3cnn(C)c3)C[C@H]21` gave Tg IFNy HTS 18.
`COc1cccc(-n2cc(CN(C)Cc3cc(F)ccc3F)cn2)c1` gave Tg IFNy HTS 11.
CNC(=O)c1cnc(C)nc1CCNC(=O)CC1(c2ccc(C)cc2)CCOC(C)(C)C1 (centres undefined) was read as Tg IFNy HTS 16.
For COc1cccc(CNC(=O)N2CCC3(CC2)Nc2cc(OC)ccc2-n2cccc23)c1 the results were Tg IFNy HTS 380.
`Cc1cc2nc(C)n(CC(=O)N(CCN(C)C)Cc3ccc4c(c3)OCO4)c2cc1C` gave Tg IFNy HTS -14.
COc1cc(NC(=O)c2cncc(Br)c2)c(OC)cc1Cl was read as Tg IFNy HTS 4.
